FMDV inh: blocks foot and mouth disease virus. FMDV antiviral cell-based qHTS. Potency, µM (series often up to 57.9 µM), hits mostly inhibitors. 410,000 compounds, 1.2% hits. AID 1159524; calls by dose curve; tested in HEK293T cells; also: read-out not given here; nearly all actives have a fitted effect of over 45% in size
HCMV inh: inhibitors of human cytomegalovirus. HFF cells, HCMV-luciferase reporter, 72 h; hits give low values. activity change, negative = inhibition, % at 57.5 µM. 410,000 compounds, 4.5% hits. AID 1259415; in the data active = activity change below about -60%; inconclusive = no clear call, values can overlap the other calls; inactive = above about -39%
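Inhibition of viral replication was scored as loss of reporter luminescence in HFFs infected with HCMV-luciferase (MOI 1 PFU/cell) for 72 h; compounds tested at 2 doses, normalized to buffer and Salinomycin controls.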
Vaccinia Venus: vaccinia inhibition (Venus reporter) | 330,000 compounds, 0.46% hits | Potency, µM (series often up to 36.5 µM), hits mostly inhibitors | AID 720580 | Vaccinia virus Venus reporter expression, fluorescence; calls by dose curve; tested in A549 cells; also: nearly all actives have a fitted effect of over 30% in size
VACV mCherry inh: inhibitors of vaccinia virus infection (mCherry reporter signal). Vaccinia virus mCherry reporter infection, fluorescence. Potency, µM (highest dose often 36.5 µM), most hits filed as inhibitors. 310,000 compounds, 0.63% hits; calls by dose curve; tested in A549 cells; also: nearly all actives have a fitted effect of over 35% in size
HCV inhibitor: inhibitors of hepatitis C virus infection | Huh7.5.1 HCVcc-Cre infection, luciferase reporter, 44 h | Potency, µM (doses to about 41.8 µM), usual class: inhibitors | 340,000 compounds, 3.4% hits | AID 651820
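A cell-based infection assay in which seeded cells (1,000 per well) receive test compound after 4 h, are inoculated with HCVcc-Cre at approximately 0.5 moi, and are incubated 44 h before luminescence detection.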
Sm TGR block: blocks Schistosoma mansoni thioredoxin glutathione reductase. purified TGR, DTNB reduction, TNB absorbance 405 nm. Potency, µM (titrated, usually from 114 µM), most hits filed as inhibitors. 360,000 compounds, 3% hits. AID 485364; also: nearly all actives have a fitted effect of over 60% in size
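TGR 20 nM + NADPH 100 uM (dispensed conc.), cpd preinc 15 min RT; start with NADPH (500 uM addition) then DTNB (15 mM addition). Kinetic TNB absorbance, 405 nm filter. Four-parameter Hill fit across titration.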
Numbers stand for hits; – = inactive; ? = inconclusive; · = no result given; [ ] = another dose, or the depositor's remark. Most compounds without a hit are left out; they make up all but 9.3% or so of the library. Unless noted, calls follow the shape of the dose curve; as a rule, active = well fitted curve in the direction sought with a large enough effect; inconclusive = small, poorly fitted or top-dose-only effect, or another doubt; inactive = no such curve, though single readings can be large; an effect the other way counts as inactive or inconclusive.

SMILES | FMDV inh | HCMV inh | Vaccinia Venus | VACV mCherry inh | HCV inhibitor | Sm TGR block
CCC1Oc2ccc(C)cc2N(CC(=O)N(Cc2ccncc2)Cc2ccco2)C1=O (stereo unspecified) | – | – | – | – | – | 22µM
COc1ccc(OC)c(-c2nnc3n2N=C(c2ccc(OC(F)F)c(OCC4CC4)c2)CS3)c1 | ? | – | · | · | · | ·
CC1CCCN(C(=O)c2ccc([N+](=O)[O-])o2)C1 (stereo unspecified) | – | – | · | · | – | –
C/C(=N\NC(=O)c1ccc(O)cc1)c1ccc2c(c1)Nc1ccccc1S2 | – | – | ? | – | 10µM | –
CCOc1ccc(C(=O)NCCn2cc(SCC(=O)NCCc3ccc(OC)c(OC)c3)c3ccccc32)cc1 | – | – | – | – | · | –
CCC(C)SCc1nc2ccccc2[nH]1 (stereo unspecified) | – | -62.7 | – | –[1.46 µM] | – | –
CC1(C)CC(NCc2ccccc2)CCO1 (stereo unspecified) | – | – | – | – | – | –
O=C(NCCc1nc(-c2ccccc2)cs1)c1ccc(Br)cc1 | ? | – | – | ? | 11µM | –
O=C(O)c1cc(-c2ccccc2)n(-c2ccc(Cl)cc2Cl)n1 | – | – | – | – | – | –
O=C(O)c1ccc(CN2C(=O)c3cccc4c([N+](=O)[O-])ccc(c34)C2=O)cc1 | ? | · | – | – | ? | 17.8µM
CN(C)CCCC(=O)c1ccc2c(c1)OCO2 | – | ? | – | · | – | –
O=C(c1noc2c1CCCCC2)N1CCN(c2cccc(C(F)(F)F)c2)CC1 | – | -77.8 | – | – | · | –
O=C1NC2c3c(I)sc(I)c3C(=O)C2O1 (stereo unspecified) | 39.8µM | – | ? | 10µM | ? | ·
COc1ccc(CN2CCN(Cc3ccc4cc(F)ccc4n3)CC2CCO)c(C)c1C (stereo unspecified) | – | – | – | – | ? | 22µM
CCOC(=O)c1sc(NC(=O)CN2C(=O)NC3(CC(C)CC(C)(C)C3)C2=O)cc1C (stereo unspecified) | – | – | ? | ? | 11.2µM | –
COc1ccc(CNC(=O)C(=O)NCC(c2cccs2)S(=O)(=O)c2ccc(C)cc2)cc1 (stereo unspecified) | ? | – | – | – | · | 39.8µM
Cc1ncc(COC(=O)C(C)C)c2cc(C(=O)Nc3ccccc3C(F)(F)F)c(=O)oc12 | – | – | – | – | · | –
CC1CCC(C(C)C)C(OC(=O)Cn2c(-c3ccccc3)[n+](C)c3ccccc32)C1 (stereo unspecified) | 12.6µM | -100.4 | ? | ? | ? | –
COc1ccc(OC)c([N+](=O)[O-])c1C(N)=O | – | – | – | – | – | 79µM
CCNCCNc1ccc([N+](=O)[O-])c2cccnc12 | – | – | – | – | – | –
COc1ccc2c(c1)CC1(CN2C)C(=O)NC(=O)N(c2ccc(C)cc2)C1=O (stereo unspecified) | – | – | – | · | – | 50µM
Cc1ccc(NC(NC(=O)OCCn2c([N+](=O)[O-])cnc2C)C(Cl)(Cl)Cl)cc1 (stereo unspecified) | · | · | · | · | – | –
COCCCNC(=O)CS(=O)(=O)Cc1nc(-c2cccc(OC)c2)oc1C | – | – | · | · | – | ?
CN(C)CCCN(C(=O)CCc1ccccc1)c1nc2ccc(Br)cc2s1 | 25.1µM | – | ? | ? | – | –
CSc1ncccc1C(=O)N1CCN(S(=O)(=O)c2cc(C)ccc2C)CC1 | – | – | – | – | – | –
SMILES | FMDV inh | HCMV inh | Vaccinia Venus | VACV mCherry inh | HCV inhibitor | Sm TGR block
O=C(O)[C@H]1/C(=C/CO)O[C@@H]2CC(=O)N21 | · | · | – | – | · | ·
O=c1[nH]c(-c2ccccn2)nc(C(F)(F)F)c1Br | – | – | – | 11.2µM | – | –
CCN1C(=O)[C@H]2[C@@H](c3ccc(C)cc3)N3C(=O)N(c4ccc(C)cc4)C(=O)[C@@]3(Cc3ccc(Cl)cc3)[C@H]2C1=O | – | – | – | – | – | –
Cc1c(C)n(C(=O)CN2CCN(c3ccccn3)CC2)c2ccccc12 | 32µM | – | – | · | ? | –
CC(C)(C)c1ccc(-c2n[nH]c(=S)n2Cc2ccccc2)cc1 | – | – | – | – | – | –
CC(C)C(=O)Nc1c(-c2ccccc2)c(=O)c2ccccc2n1C | – | – | – | – | – | –
COc1cc(OCC(N)=O)cc(OC)c1OC | – | – | – | – | – | –
Cc1ccccc1C(=O)NC(CC(C)C)C(=O)Nc1ccc(F)c([N+](=O)[O-])c1 (stereo unspecified) | – | -103.6 | – | – | – | –
O=C1C(=Cc2ccco2)CCC1=Cc1ccco1 | – | ? | – | – | – | ·
COc1ccc(C2=Nn3c(nnc3-c3ccccc3OC)SC2)cc1OCC1CC1 | ? | -84 | · | · | · | ·
Cc1cc(C)c(S(=O)(=O)NCCSCc2ccco2)c(C)c1 | – | – | · | · | – | 12.6µM
COc1cc(OC)cc(C(=O)NCCOc2ccccc2)c1 | – | – | – | · | – | –
Cn1nc(C(=O)NC2CCC(O)CC2)c2ccccc2c1=O (stereo unspecified) | – | -64.5 | · | · | – | –
Cc1ccc(C(=O)Nc2ccc(S(=O)(=O)N3CCOCC3)cc2)cc1 | – | – | – | – | – | ·
NCCn1oc(=O)[nH]c1=O | – | · | – | – | · | ·
CCCCn1c(NC(=O)c2ccccc2)c(C#N)c2nc3ccccc3nc21 | · | -67 | – | – | ? | –
COc1ccc(CC(=O)Nc2cc(F)ccc2F)cc1S(=O)(=O)N1CCOCC1 | – | ? | – | – | · | ·
CC(C)(C)C(=O)Nc1ccc(-c2nc3ccccc3c(=O)o2)cc1 | 4.5µM | -64 | – | – | – | –
O=C(O)c1cc(-c2ccccc2)n(-c2ccccc2C(=O)O)n1 | – | -100 | – | – | – | –
OCc1nc2ccccc2n1C/C=C/c1ccccc1 | – | – | – | – | ? | –
CCCCNC(=O)CS(=O)Cc1nc(-c2cccc(Cl)c2)oc1C (stereo unspecified) | – | – | – | – | – | 31.6µM
COC(=O)C1=C(c2ccccc2)C[C@@H]2CC[C@H]1N2C(=O)NCCCOC(C)C | – | – | – | – | – | ·
COc1ccc2nc(NC(=O)CN(C)S(=O)(=O)c3cccs3)sc2c1 | – | -72 | – | ? | ? | –
CCOC(=O)/C=C/C(=O)Nc1ccc(-c2nnc3n2CCCCC3)cc1 | – | – | · | · | – | –
COCCCNC(=O)CS(=O)Cc1nc(-c2cccc(C)c2)oc1C (stereo unspecified) | – | – | – | – | · | ?
SMILES | FMDV inh | HCMV inh | Vaccinia Venus | VACV mCherry inh | HCV inhibitor | Sm TGR block
CN(C)S(=O)(=O)c1cccc(NC(=O)c2ccccc2OCc2ccc(F)cc2)c1 | – | – | – | – | 6.31µM | –
Cc1cc(-c2nnc3n2N=C(c2ccc(-c4ccccc4)cc2)CS3)n[nH]1 | ? | – | ? | 11.2µM | – | –
CCC(C)NC(=O)CS(=O)Cc1nc(-c2cccc(C)c2)oc1C (stereo unspecified) | – | – | – | – | – | 25.1µM
Clc1ccccc1/C=N/NC1=Nc2cccc3cccc1c23 | – | – | – | – | – | –
Clc1ccc(CSc2ccc(-c3ccccn3)nn2)cc1 | – | – | – | ? | ? | –
O=C(/C=C/c1cn(CC(O)CN2CCCCCC2)c2ccccc12)c1ccccc1 (stereo unspecified) | – | – | – | – | · | ?
O=C(NCCCn1ccnc1)C(=O)NCc1ccc(Cl)cc1 | – | – | – | – | – | –
CCOc1ccc(Nc2cc(C)nc3c(C)cccc23)cc1 | – | -76.3 | – | – | ? | –
C[C@]12c3[nH]c4cc(-c5ccco5)ccc4c3CCN1C(=O)[C@@H](CC(=O)NCCC1=CCCCC1)C[C@@H]2C(=O)N1CCCCC1 | – | – | – | – | ? | ·

Screening data as filed in PubChem.
